# Assay results taken from PubChem BioAssay.
# Calls of active or inactive are those of the source.
# Columns and labels:
# [1] = system: Human papillomavirus type 1a protein E7 (residues 44-93); experiment: small molecules binding HPV E7 44-93 – biochemical, small-molecule microarray, residues 44-93, 635 nm fluorescence, primary screen (AID 1108); settings: fluorescence 635 nm, higher = more signal;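 also: E7 fragment applied at 1 µg/mL in TBST for 1 h at 4 C; score combines spot fluorescence with its signal to noise ratio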
# [2] = hepatitis C replication reporter changes, two-sided – Huh7 cells, luciferase reporter, HCV replication inhibitor project, primary screen (AID 1109); settings: Huh7 HCV replicon luciferase reporter, 48 h; higher = more signal;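 also: huh7 hepatoma cells harbouring a luciferase neomycin HCV replicon reporter; luciferase luminescence as measure of HCV replicon replication; test concentration not given here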
# [3] = target: Left-right determination factor 2 (Homo sapiens) (UniProt O00292); experiment: small molecules binding LEFTY2 protein – biochemical, small-molecule microarray, 635 nm fluorescence scan, primary screen (AID 1110); settings: higher = more signal
# Left-right determination factor 2 (Homo sapiens), sequence (O00292 whole entry, looked up): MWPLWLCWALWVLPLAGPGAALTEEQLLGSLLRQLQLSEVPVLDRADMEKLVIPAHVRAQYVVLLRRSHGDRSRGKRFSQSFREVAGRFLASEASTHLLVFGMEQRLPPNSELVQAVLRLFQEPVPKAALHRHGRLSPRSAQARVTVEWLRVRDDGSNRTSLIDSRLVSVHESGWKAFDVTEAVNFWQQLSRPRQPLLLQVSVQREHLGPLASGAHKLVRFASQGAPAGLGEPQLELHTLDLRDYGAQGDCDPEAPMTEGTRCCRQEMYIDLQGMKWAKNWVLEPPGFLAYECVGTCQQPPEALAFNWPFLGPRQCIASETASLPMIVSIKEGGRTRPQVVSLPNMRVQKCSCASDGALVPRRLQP
# [4] = target: Calmodulin-1 (Homo sapiens) (UniProt P0DP23); experiment: small molecules binding calmodulin-1 with EGTA – biochemical, small-molecule microarray, Cy5-labelled CALM1, profiling panel (AID 1111); settings: Cy5-CALM1 binding fluorescence, higher = more signal;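 also: labelled calmodulin applied in Tris saline Tween buffer holding calcium plus EGTA and DTT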
# [5] = target: Calmodulin-1 (Homo sapiens) (UniProt P0DP23); experiment: small molecules binding Ca-loaded calmodulin-1 – biochemical, small-molecule microarray, Cy5-labelled CALM1, plus calcium, artefact control for SMM control-protein annotation, profiling panel (AID 1112); settings: Cy5-CALM1 binding fluorescence, higher = more signal;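 also: score merges spot fluorescence with signal to noise from triplicate slides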
# [6] = probe aWnt5a binding to arrayed compounds – biochemical, biotinylated probe, 635/667 nm fluorescence, primary screen (AID 1113); settings: small-molecule microarray, higher = more signal;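 also: score merges 667 nm fluorescence intensity with signal-to-noise per printed feature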
# [7] = probe aShh binding to arrayed compounds – biochemical, biotinylated probe, 635/667 nm fluorescence, primary screen (AID 1114); settings: small-molecule microarray, higher = more signal;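 also: probe is biotin-labelled aShh protein from a stem cell growth factor screen; measures binding of labelled protein to compounds printed on the slide; score merges feature fluorescence at 667 nm with signal-to-noise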
# [8] = probe aNog binding to arrayed compounds – biochemical, biotinylated probe, 635/667 nm fluorescence, primary screen (AID 1115); settings: small-molecule microarray, higher = more signal;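 also: probe is biotinylated aNog protein used at 0.15 µg/mL for 1 h at 4 C; z-score combines 667 nm fluorescence of each spot with its signal to noise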
# [9] = target: Torsin-1A-interacting protein 1 (Homo sapiens) (UniProt Q5JTV8); experiment: compound microarray binding of lysate hLAP1 – cell lysate, small-molecule microarray, COS7 lysate, 635/667 nm fluorescence, primary screen (AID 1116); settings: 635 nm fluorescence, higher = more signal
# Torsin-1A-interacting protein 1 (Homo sapiens), sequence (Q5JTV8 whole entry, looked up): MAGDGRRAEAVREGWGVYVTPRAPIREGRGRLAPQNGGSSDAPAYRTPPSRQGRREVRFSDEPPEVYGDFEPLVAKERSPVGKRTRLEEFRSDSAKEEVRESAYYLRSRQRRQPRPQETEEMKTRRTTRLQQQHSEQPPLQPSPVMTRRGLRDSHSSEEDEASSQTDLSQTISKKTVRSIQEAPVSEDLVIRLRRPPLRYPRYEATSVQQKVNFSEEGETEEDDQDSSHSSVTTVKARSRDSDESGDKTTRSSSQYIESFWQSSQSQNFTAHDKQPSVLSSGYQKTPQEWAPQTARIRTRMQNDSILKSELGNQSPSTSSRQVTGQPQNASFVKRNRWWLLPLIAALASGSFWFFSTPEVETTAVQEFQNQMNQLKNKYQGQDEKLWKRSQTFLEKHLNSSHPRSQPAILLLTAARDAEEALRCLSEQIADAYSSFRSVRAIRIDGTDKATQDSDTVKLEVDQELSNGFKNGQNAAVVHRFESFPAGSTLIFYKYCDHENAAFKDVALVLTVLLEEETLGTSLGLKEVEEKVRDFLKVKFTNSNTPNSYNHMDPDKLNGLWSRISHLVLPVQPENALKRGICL
# [10] = target: Alpha-bungarotoxin (Bungarus multicinctus) (UniProt P60615); experiment: compounds binding labelled alpha-BTX control protein – biochemical, small-molecule microarray, Alexa647 label, 635/667 nm fluorescence, artefact control for SMM control protein annotation, profiling panel (AID 1117); settings: alpha-BTX-A647 binding fluorescence, higher = more signal
# Alpha-bungarotoxin (Bungarus multicinctus), sequence (P60615 whole entry, looked up): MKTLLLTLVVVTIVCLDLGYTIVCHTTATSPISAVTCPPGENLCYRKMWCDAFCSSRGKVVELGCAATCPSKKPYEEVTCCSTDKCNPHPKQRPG
# Albumin (Bos taurus) = Albumin (Bos taurus) (UniProt P02769); experiment: compounds binding labelled BSA control protein – biochemical, small-molecule microarray, Alexa647 label, 635/667 nm fluorescence, artefact control for SMM control protein annotation, profiling panel (AID 1118); settings: BSA-A647 binding, fluorescence 635 nm, higher = more signal;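 also: score merges 667 nm emission intensity and signal-to-noise per printed compound spot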
# Albumin (Bos taurus), sequence (P02769 whole entry, looked up): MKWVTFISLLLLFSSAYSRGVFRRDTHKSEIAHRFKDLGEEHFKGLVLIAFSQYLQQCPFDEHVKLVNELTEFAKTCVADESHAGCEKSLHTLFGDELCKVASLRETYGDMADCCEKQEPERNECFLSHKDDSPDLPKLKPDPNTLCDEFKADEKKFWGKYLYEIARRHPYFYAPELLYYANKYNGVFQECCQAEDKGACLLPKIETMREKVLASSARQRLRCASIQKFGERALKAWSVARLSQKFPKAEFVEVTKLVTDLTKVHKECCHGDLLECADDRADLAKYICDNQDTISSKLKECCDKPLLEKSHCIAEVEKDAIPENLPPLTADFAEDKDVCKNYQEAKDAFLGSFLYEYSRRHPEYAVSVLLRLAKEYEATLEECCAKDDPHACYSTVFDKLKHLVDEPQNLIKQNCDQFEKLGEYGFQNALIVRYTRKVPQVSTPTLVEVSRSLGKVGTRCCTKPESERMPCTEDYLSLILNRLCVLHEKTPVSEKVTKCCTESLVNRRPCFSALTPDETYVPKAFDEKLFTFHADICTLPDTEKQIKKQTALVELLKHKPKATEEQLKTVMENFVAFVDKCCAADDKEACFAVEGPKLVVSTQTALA
# [11] = probe aXIP binding to arrayed compounds – biochemical, NeuroSMM set, 635/667 nm fluorescence, primary screen (AID 1119); settings: small-molecule microarray, higher = more signal, called active from +8 up or from −8 down;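 also: probe is the protein aXip251-270 applied at 1 µg/mL to compound-printed slides; binding of probe to printed compounds measured as 667 nm fluorescence plus signal to noise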
# [12] = probe aNOTCH3 binding on compound microarray – biochemical, small-molecule microarray, 635/667 nm fluorescence, primary screen (AID 1120); settings: higher = more signal;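 also: probe is a biotin-tagged antibody raised against NOTCH3 rather than NOTCH3 protein; score merges spot fluorescence near 667 nm with spot signal to noise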
# [13] = probe aNOTCH2 binding on compound microarray – biochemical, small-molecule microarray, 635/667 nm fluorescence, primary screen (AID 1121); settings: higher = more signal;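 also: score merges feature fluorescence read at 667 nm with its signal to noise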
# [14] = target: Carbonic anhydrase 2 (Homo sapiens) (UniProt P00918); experiment: compounds binding carbonic anhydrase 2 – biochemical, small-molecule microarray, Alexa647-labelled CAII, profiling panel (AID 1122); settings: CAII-A647 binding fluorescence, higher = more signal
# [15] = COS7 lysate on small-molecule microarray, probe aHis, 635 nm (AID 1123); settings: COS7 cell lysate, fluorescence, higher = more signal;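 also: z-score combines 667nm fluorescence intensity with signal-to-noise per printed compound spot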
# [16] = probe aLAP1 signal on lysate-treated microarray – cell lysate, small-molecule microarray, COS7 lysate, primary screen (AID 1124); settings: probe aLAP1, fluorescence, higher = more signal;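 also: lysate comes from COS7 cells expressing LAP1 and is applied at 0.3 µg/mL; score merges spot fluorescence near 667 nm with signal-to-noise over triplicate slides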
# Sam68 (KHDRBS1) = experiment: compounds binding KHDRBS1 protein – biochemical, small-molecule microarray, 635 nm fluorescence, primary screen (AID 1125); settings: higher = more signal;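 also: score merges 667 nm channel intensity with signal to noise over triplicate slides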
# [17] = system: Chordin-like protein 2 (CHRDL2); experiment: compounds binding chordin-like 2 – biochemical, small-molecule microarray, 635 nm fluorescence, primary screen (AID 1126); settings: fluorescence 635 nm, higher = more signal;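 also: printed compound slides probed with Chrdl2 protein at 4 µg/mL for 1 h at 4 C; score merges 667 nm emission intensity with signal to noise over three replicate slides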
# [18] = target: Concanavalin-A (Canavalia ensiformis) (UniProt P02866); experiment: compounds binding concanavalin A lectin – biochemical, small-molecule microarray, Alexa647 label, 635 nm, artefact control for SMM control protein annotation, primary screen (AID 1127); settings: ConA-A647 binding fluorescence, higher = more signal;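 also: z combines 667 nm emission intensity with signal-to-noise across three replicate slides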
# Concanavalin-A (Canavalia ensiformis), sequence (P02866 whole entry, looked up): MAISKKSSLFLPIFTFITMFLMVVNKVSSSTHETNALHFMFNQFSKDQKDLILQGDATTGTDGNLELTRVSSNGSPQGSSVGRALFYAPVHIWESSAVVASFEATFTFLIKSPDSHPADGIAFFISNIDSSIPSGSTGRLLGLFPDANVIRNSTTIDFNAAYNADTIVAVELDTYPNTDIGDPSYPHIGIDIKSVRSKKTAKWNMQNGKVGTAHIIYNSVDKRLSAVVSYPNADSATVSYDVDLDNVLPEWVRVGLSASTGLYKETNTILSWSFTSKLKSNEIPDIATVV
Compound,composite z-score [1],z-score [2],composite z-score [3],composite z-score [4],composite z-score [5],composite z-score [6],composite z-score [7],composite z-score [8],composite z-score [9],composite z-score [10],composite z-score (Albumin (Bos taurus)),composite Z-score [11],composite z-score [12],composite z-score [13],composite z-score [14],composite z-score [15],composite z-score [16],composite z-score (Sam68 (KHDRBS1)),composite z-score [17],composite z-score [18]
CC(C)Cc1ccc(CN2CC[C@@H](NC(=O)c3ccccc3)C2)cc1,-0.979,-4.02,0.0756,-0.816,-0.524,-0.159,-0.345,-0.367,0.367,1.01,0.767,0.196 (inactive),-0.129,-0.109,-0.0412,-0.0414,-0.0172,-0.252,0.345,-0.52
COCCOC(=O)N1C(=O)[C@@]2(c3cc(C#CCNC(N)=O)ccc31)[C@H](C(=O)Nc1nc3ccccc3s1)[C@H]1C(=O)O[C@H](c3ccccc3)[C@H](c3ccccc3)N1[C@@H]2c1ccc(O)cc1,1.2,-1.21,0.23,0.68,0.575,-0.124,0.0483,-0.314,0.618,1.6,-0.376,-0.263 (inactive),0.0203,-0.0094,0.214,0.734,0.16,1.02,0.306,1.1
O=C1O[C@H](c2ccccc2)[C@H](c2ccccc2)N2[C@H]1[C@@H](C(=O)O)[C@]1(C(=O)Nc3ccc(C#CC4(O)CCCCCC4)cc31)[C@H]2c1ccccc1OCCO,1.11,-2.11,0.39,1.99,1.03,0.0839,0.459,0.938,0.727,1.95,0.9,0.0463 (inactive),0.451,0.0979,0.487,1.27,0.774,1.32,0.0298,1.14
COC(=O)Cn1c(C(=O)N(C)C)cc2c1C[C@H]1CN(C(=O)c3ccccc3)[C@@](Cc3ccccc3)(C(=O)OC)[C@@H]21,-1.8,-0.0967,0.103,0.371,-0.198,0.0077,0.253,-0.354,-0.878,0.195,0.759,-0.265 (inactive),0.194,0.417,0.792,1.55,0.817,-0.627,-0.537,0.169
N#Cc1ccc(NN2C(C(O)c3ccc(B(O)O)cc3)C=CC3CN(c4ccccc4)C(=O)C32)cc1 (stereo not given),-0.664,0.277,-0.193,0.0251,-0.408,-0.144,-0.237,-0.196,0.11,-0.0348,0.813,-0.254 (inactive),-0.128,-0.188,0.852,0.417,-0.247,0.141,-0.412,0.133
[N-]=[N+]=Nc1ccccc1C[C@@]1(C(=O)NCc2ccccc2)N=C(c2ccc(OCCCO)cc2)O[C@@H]1c1ccccc1,1.08,-1.76,0.262,1.41,0.313,0.534,0.0326,2.22,1.13,0.39,0.747,0.157 (inactive),0.446,0.309,0.645,1.99,0.692,1.3,0.621,0.775
O=C1OCCC/C=C\[C@H]2OC34C=CCN(Cc5ccccc5)C(=O)[C@H]3N(CCO)C(=O)[C@@H]4C12 (stereo not given in full),-0.574,0.0684,0.518,-0.251,0.774,-0.169,-0.0709,-0.33,-0.447,-1.06,-0.78,0.822 (inactive),0.157,-0.0658,0.885,1.11,0.623,0.747,-0.32,-0.619
CCCCCN1CC=CC23O[C@@H]4/C=C\CCCOC(=O)C4[C@H]2C(=O)N(CCCCCO)[C@@H]3C1=O (stereo not given in full),-0.735,-0.831,-1.08,-0.517,-0.97,-0.224,0.0121,-0.121,-1.28,-0.543,-0.191,-0.594 (inactive),-0.233,-0.182,0.777,-1.89,-0.682,-0.178,-0.801,-0.691
COC(=O)[C@@]1(Cc2ccc(F)cc2)[C@H]2c3cc(C(=O)N4CCCC4)n(C[C@H](O)CO)c3C[C@H]2CN1C(=O)c1ccccc1,0.0716,-0.948,-0.358,2.69,1.27,0.429,1.41,2.28,2.35,0.185,1.13,0.133 (inactive),0.591,0.678,0.844,2.88,1.23,0.208,0.0578,0.779
COc1cccc(C)c1NC(=O)O[C@H]1[C@H](OC(=O)Nc2ccccc2-c2ccccc2)[C@@H](OC(=O)Nc2ccccc2-c2ccccc2)[C@@H](OC)O[C@@H]1CO,1.52,-3.72,0.49,1.75,-0.136,-0.0325,-0.0211,1.08,0.809,0.949,0.848,0.694 (inactive),0.668,0.0151,0.712,1.44,0.762,1.3,0.0298,1.02
